High-throughput results: PubChem BioAssay, National Center for Advancing Translational Sciences (NCATS)
In the library only some 3.3% were active in any assay of this set; here they are far more common.
PI5P4Ka inh: blocks human PI5P4K alpha kinase activity. 330,000 compounds, 1.2% hits. max response, %. AID 652105. PI5P4Kalpha enzyme, ADP-Glo luminescence, 60 min; stronger effect = lower value; active means max response of -50% or lower; inconclusive means between -30% and -50%; inactive means -30% or higher; further: value at the top dose of about 77 µM; on the % scale 0 is the no-effect control and ±100 the full control effect
Target sequence (P48426 whole entry, looked up): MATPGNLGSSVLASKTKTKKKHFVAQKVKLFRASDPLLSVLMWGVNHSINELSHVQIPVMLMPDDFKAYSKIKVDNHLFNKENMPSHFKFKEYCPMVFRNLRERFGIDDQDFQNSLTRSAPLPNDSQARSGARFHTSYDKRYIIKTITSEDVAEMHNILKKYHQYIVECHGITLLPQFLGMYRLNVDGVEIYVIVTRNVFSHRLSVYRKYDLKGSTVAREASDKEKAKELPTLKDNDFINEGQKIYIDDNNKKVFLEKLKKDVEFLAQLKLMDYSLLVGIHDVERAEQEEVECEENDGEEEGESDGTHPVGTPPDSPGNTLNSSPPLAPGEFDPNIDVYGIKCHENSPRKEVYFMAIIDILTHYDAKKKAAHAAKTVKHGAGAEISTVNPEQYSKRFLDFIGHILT
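Compounds were pin-transferred onto PI5P4Kalpha and substrate in HEPES pH 7.4 buffer with EGTA, CHAPS and 5% DMSO. ATP (5 microM final) started the reaction, which ran 60 minutes at room temperature before ADP-Glo detection.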
D3 ag: D3 dopamine receptor (human) agonism; P35462; D3R DiscoveRx beta-arrestin cells, luminescence, 90 min; max activation, %; 410,000 compounds, 0.58% hits; in the data active means max activation above about 30%; further: 0% is about no effect
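Agonist mode: compounds and dopamine controls were applied to plated cells for 90 min at 37 degrees C after an overnight attachment at 1500 cells/well. Luminescent read-out followed 30 - 60 minutes at room temperature with DiscoveRx detection reagent.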
PI4K2A inh: blocks human PI4K2A kinase activity | activity change, negative = inhibition, % at 76.9 µM | Q9BTU6 | purified PI4K2A, ADP-Glo luminescence, 1 h; stronger effect = lower value | AID 1346378 | 420,000 compounds, 0.13% hits; in the data active means activity change below about -50%; inconclusive means mostly about -30% to -49%;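 further: -100% = wells without enzyme as full effect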
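PI4K2A activity was measured by ADP-Glo luminescence: enzyme (4 ug/mL stock) and phosphatidylinositol (1.2 mM stock) in Tris pH 7.5/MgCl2/EGTA/Triton X-100 buffer were reacted with ATP (300 microM stock) for one hour at ambient temperature.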
LDHA inh: blocks human lactate dehydrogenase A | purified LDHA, NADH/diaphorase-resazurin fluorescence; stronger effect = lower value | P00338 | 480,000 compounds, 0.15% hits | activity change, % (values are at about 110 or 230 µM); in the data active means activity change below about -30%; inconclusive means mostly about -25% to -30%;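 further: plate controls were DMSO wells for no effect and wells without enzyme for full effect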
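Enzyme activity of human lactate dehydrogenase 5 (2 nM; 0.06 mM NADH, 0.2 mM pyruvate, 5 min, RT) is measured via a resazurin/diaphorase fluorescence readout of residual NADH.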
DRD3 antagonist: antagonists of human D3 dopamine receptor; max response, negative = inhibition, %; P35462; D3R cells, DiscoveRx beta-arrestin luminescence, antagonist mode; stronger effect = lower value; AID 652054; 360,000 compounds, 2.5% hits; in the data active means max response below about -50%; inconclusive means no clear call, values can overlap the other calls; further: on the % scale 0 is the no-effect control and ±100 the full control effect
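Cells plated overnight at 1500 cells/well, then exposed to library compounds with dopamine controls for 90 minutes at 37 degrees C. DiscoveRx reagent added for 30–60 minutes at room temperature; luminescence read, quantitative HTS format.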
* hit, by the source's call.

`FC(F)(F)c1ccc(N2CCN(Cc3ccc4c(c3)OCO4)CC2)nc1` gave PI5P4Ka inh 20, D3 ag -58, PI4K2A inh -10, LDHA inh 5 and DRD3 antagonist 0.
Screening COc1ccc(C[C@H]2CN3C(=NC[C@@H]3C(C)C)N2C[C@H](C)NC(=O)c2ccc(C)c(Br)c2)cc1 returned PI5P4Ka inh -4, D3 ag -60, PI4K2A inh -2, LDHA inh -2 and DRD3 antagonist -76*.
Cc1c(C(=O)Nc2cccc(C(F)(F)F)c2)oc2ccc(S(=O)(=O)N3CCOCC3)cc12 was read as D3 ag 64*, PI4K2A inh -1, LDHA inh -4 and DRD3 antagonist 6.
For COc1cccc2sc3cc(C#CC4(O)CCCCC4)ccc3c(=O)c12 the results were PI5P4Ka inh -26, D3 ag 63*, PI4K2A inh -6, LDHA inh 6 and DRD3 antagonist 203.
For Cc1cccc(N2CC(C(=O)Nc3nnc(SCC(=O)Nc4nccs4)s3)CC2=O)c1 (stereo not given) the results were PI5P4Ka inh inconclusive, D3 ag 3, PI4K2A inh 18, LDHA inh -9 and DRD3 antagonist -5.
`COc1cccc(-c2nc(CS(=O)(=O)CC(=O)Nc3cccc(C(F)(F)F)c3)c(C)o2)c1` gave LDHA inh -30*.
Screening Cc1nn2c(N3CCN(c4ccccn4)CC3)cc(C(C)C)nc2c1-c1ccccc1 returned D3 ag 0, PI4K2A inh 2, LDHA inh -16 and DRD3 antagonist -56*.
For Cc1ccc(CN2C(=O)N/C(=C\c3ccc(-c4ccc(C(=O)O)cc4C)o3)C2=O)cc1 the results were PI5P4Ka inh -23, D3 ag 0, PI4K2A inh 0, LDHA inh 2 and DRD3 antagonist -17.
Screening CC(=O)NC(CC(C)C)C(=O)NC(Cc1ccccc1)C(N)=O (stereo not given) returned D3 ag 30*, PI4K2A inh 2, LDHA inh -4 and DRD3 antagonist 9.
For COc1ccc(-n2nnnc2C(c2ccccc2)N2CCN(C/C=C/c3ccccc3)CC2)cc1 (stereo not given) the results were PI5P4Ka inh -3, D3 ag -13, PI4K2A inh 1, LDHA inh 0 and DRD3 antagonist -118*.
`Cc1[nH]c2c(C)cccc2c1CC(=O)O` gave PI5P4Ka inh 8, D3 ag 2, PI4K2A inh -2, LDHA inh -5 and DRD3 antagonist 3.
Screening O=C(COC(=O)c1cccc(-n2cccc2)c1)Nc1c(F)cccc1F returned LDHA inh 1.
Screening O=C(O)c1ccc(COc2ccc(Br)cc2/C=N/O)cc1 returned LDHA inh 4.
NS(=O)(=O)c1ccc(-c2ccc(/C=C3\NC(=S)NC3=O)o2)cc1 was read as PI5P4Ka inh -66*, D3 ag 43*, PI4K2A inh -4, LDHA inh 3 and DRD3 antagonist 2.
`O=C(CSc1nnc(SCc2cccc3ccccc23)s1)Nc1ccc(C(=O)O)cc1` gave PI5P4Ka inh -93*, D3 ag -1, PI4K2A inh -3, LDHA inh -10 and DRD3 antagonist -10.
For O=C(CSc1nc2ccccc2s1)NC1CCS(=O)(=O)C1 (stereo not given) the results were D3 ag 2, PI4K2A inh -2, LDHA inh 2 and DRD3 antagonist -23.
For COc1ccc(-c2nc(-c3ccccn3)no2)cc1 the results were PI5P4Ka inh inconclusive, D3 ag 3, PI4K2A inh -74*, LDHA inh -1 and DRD3 antagonist 8.
For COc1ccc(-c2cn(CCC(=O)O)c(-c3ccc(Cl)nc3)n2)cc1 the results were PI5P4Ka inh -2, D3 ag 52*, PI4K2A inh -4, LDHA inh 2 and DRD3 antagonist 37.
Cc1ccccc1NC(=O)COc1ccccc1C(N)=O was read as LDHA inh 5.
CCc1noc(C)c1C(=O)OCC(=O)Nc1cccc(C)c1 was read as PI5P4Ka inh 3, D3 ag 4, PI4K2A inh -4, LDHA inh -4 and DRD3 antagonist 11.
O=S(=O)(c1ccc(F)cc1)N1CCN(CC(O)COc2ccccc2F)CC1 (stereo not given) was read as PI5P4Ka inh 4, D3 ag -12, PI4K2A inh 6, LDHA inh -14 and DRD3 antagonist -9.
Screening CC(C)N(C)S(=O)(=O)N(C)CC1COc2ccccc2O1 (stereo not given) returned LDHA inh -32*.
Cc1cc(Sc2nc(N)ncc2[N+](=O)[O-])ncn1 was read as PI5P4Ka inh -6, D3 ag -7, PI4K2A inh -14, LDHA inh -3 and DRD3 antagonist -60*.
`Cc1ccc(CN2CC(N3CCN(C4CCN(C)CC4)CC3)CS2(=O)=O)cc1` (stereo not given) gave PI5P4Ka inh -18, D3 ag -5, PI4K2A inh -1, LDHA inh -5 and DRD3 antagonist inconclusive.
`Cc1cccc(NC(=S)NC(=O)/C=C/c2ccco2)c1` gave PI5P4Ka inh -64*, D3 ag -10, PI4K2A inh -13, LDHA inh -4 and DRD3 antagonist 0.
`NC(=S)Nc1cccc(-c2n[nH]c(=S)o2)c1` gave PI5P4Ka inh -25, D3 ag -5, PI4K2A inh -6, LDHA inh -7 and DRD3 antagonist -25.
For Nc1nc(O)c(N=Nc2ccc(S(N)(=O)=O)cc2)c(=O)[nH]1 the results were PI5P4Ka inh 0, D3 ag 6, PI4K2A inh 4, LDHA inh 4 and DRD3 antagonist -15.
For O=C(/C=C/c1ccc(Cl)cc1)c1cccc(O)c1 the results were LDHA inh 2.
CCCOc1ccc(OCCCCNC(C)CC)cc1 (stereo not given) was read as PI5P4Ka inh -3, D3 ag 2, PI4K2A inh 9, LDHA inh -16 and DRD3 antagonist -55*.
For Cc1c(CN2CCN(c3cccc(C(F)(F)F)c3)CC2)c(=O)n(-c2ccccc2)n1C the results were PI5P4Ka inh -1, D3 ag 3, PI4K2A inh 2, LDHA inh -7 and DRD3 antagonist -76*.
For O=C(Oc1c(CN2CCOCC2)cc(Cl)c2cccnc12)c1ccc(F)cc1 the results were D3 ag -24, PI4K2A inh -5, LDHA inh 37 and DRD3 antagonist -61*.
`Cc1[nH]c2ccccc2c1C(=O)C(C)OC(=O)c1ccc(CO)cc1` (stereo not given) gave LDHA inh 7.
For COc1ccc(C(=O)c2c(-c3cccc(C)c3)oc3ccc(N4CCOCC4)cc23)cn1 the results were PI5P4Ka inh 7, D3 ag 36*, PI4K2A inh -5, LDHA inh 1 and DRD3 antagonist 89.
For COCC1CCN(Cc2cn(-c3ccccc3F)nc2-c2cc(C)sc2C)CC1 the results were PI5P4Ka inh 1, D3 ag -30, PI4K2A inh -2, LDHA inh -6 and DRD3 antagonist -84*.
`O=C(CSC1=NCCN1)Nc1ccccc1[N+](=O)[O-]` gave PI5P4Ka inh 2, D3 ag -3, PI4K2A inh 2, LDHA inh 0 and DRD3 antagonist -12.
